Shown are actives, neighbours in structure and some others; about 4.1% of the full set was active somewhere.
hcDAF12 agonist – activates DAF-12 receptor from parasite H. contortus; HEK293 hcDAF-12 lit1-tk-luc reporter, luminescence; 0% DMSO, 100% Δ7-dafachronic acid; activation, % at 6.8 µM; 370,000 tested, 1.4% active;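 active means activation above the mean of all tested compounds plus 3 SD, cut at about 5.5% in these data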;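 further: 100% = response to 3 µM Δ7-dafachronic acid high control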
DAX1 inh-1 – DAX1 (NR0B1) inhibition, primary screen | HEK293T StAR-luciferase reporter, SF-1/DAX-1 repression relief | 370,000 tested, 1.1% active | inhibition, % at 6.8 µM;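 active means inhibition above the mean over all tested compounds plus 3 SD, cut at about 3.6% in these data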;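 further: 0% = DAX-1 cells with DMSO and 100% = cells lacking DAX-1 with DMSO; higher inhibition means more luminescence from relief of DAX-1 repression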
DAX1 inh-2 – inhibits human nuclear receptor DAX1. P51843. HEK293 Gal4-DAX1 luciferase reporter, luminescence. 340,000 tested, 0.99% active. inhibition, % at 6.75 µM;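 active means inhibition above the mean over all tested compounds plus 3 SD, cut at about 4.2% in these data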;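 further: 0% = DAX1-transfected cells with DMSO and 100% = empty-vector control cells with DMSO; inhibition shows as a rise in luminescence from relieved DAX1 repression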
Target sequence (P51843 207-470 limits assumed): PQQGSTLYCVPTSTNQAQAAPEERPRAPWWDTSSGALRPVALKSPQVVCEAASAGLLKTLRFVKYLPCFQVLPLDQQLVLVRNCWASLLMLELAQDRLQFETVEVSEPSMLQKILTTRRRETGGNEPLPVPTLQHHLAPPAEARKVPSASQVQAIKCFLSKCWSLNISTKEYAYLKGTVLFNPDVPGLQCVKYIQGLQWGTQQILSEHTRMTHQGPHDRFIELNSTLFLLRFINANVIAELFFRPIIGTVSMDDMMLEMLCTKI
ssDAF12 agonist – S. stercoralis DAF-12 activation, primary screen | HEK293 ssDAF-12/GRIP1 lit1-tk-luc reporter, luminescence; % of 3 µM dafachronic acid response | activation, % at 6.8 µM | 370,000 tested, 1% active;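 active means activation above the mean over all tested compounds plus 3 SD, cut at about 0.9% in these data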;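 further: 0% = DMSO-only wells and 100% = 3 µM delta7-dafachronic acid wells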
hgDAF-12 ag – hgDAF-12 agonism, primary luciferase screen. HEK293 GAL4-hgDAF12 UAS-luciferase reporter, agonist luminescence; normalized to butyrate control. 370,000 tested, 1.8% active. activation, % at 6.8 µM;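 active means activation above a cutoff set at the mean of all screened compounds plus 3 SD, cut at about 10% in these data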;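 further: 0% = DMSO wells and 100% = sodium butyrate wells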
hgDAF12 ag – confirmation of H. glycines DAF-12 agonists; shares compounds with hgDAF-12 ag; HEK293 GAL4-hgDAF12 luciferase reporter, agonist mode; percent of butyrate response; activation, % at 6.8 µM; 3,300 tested, 80% active;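 active means mean activation over triplicate wells above the hit cutoff derived from the earlier primary screen, cut at about 11% in these data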;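 further: 0% = DMSO low control and 100% = 2 mM sodium butyrate high control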
LXRb DAF12 ctr – LXR-beta agonism as DAF-12 counter-screen; shares compounds with hgDAF-12 ag; HEK293 Gal4-LXR luciferase reporter, 24 h; activation, % at 6.8 µM; 3,300 tested, under 10 active; AID 743051;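 active means mean activation of the triplicate above a set limit carried over from the primary screen, none filed active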
* marks the source's active call; other numbers are inactive results; · = not tested or not shown.

SMILES	hcDAF12 agonist	DAX1 inh-1	DAX1 inh-2	ssDAF12 agonist	hgDAF-12 ag	hgDAF12 ag	LXRb DAF12 ctr
Nc1nn(-c2ccccc2)c(N)c1N=Nc1cccc(F)c1	6.0*	0	·	0	19*	24*	1
c1ccc(-n2cnc3cc(NCc4ccco4)ccc32)cc1	2	4.5*	0	-1	17*	9	0
COc1ccc(-c2coc3cc(O)c(OC)cc3c2=O)cc1	1	0	0	0	10	·	·
CC(Cc1ccco1)NC(=O)c1ccc(C(F)(F)F)cc1 (stereo not given)	5	2	-1	1.0*	14*	16*	1
NC(=O)c1ccc(-c2noc(-c3ccccc3F)n2)cc1	5.6*	2	-3	0	15*	13*	1
CCN(CC)S(=O)(=O)c1ccc(-c2nnc(SCC(=O)Nc3nc(C)cs3)o2)cc1	-2	0	-1	-1	-2	·	·
O=C(O)COn1c(-c2ccccc2)nc2ccc([N+](=O)[O-])cc21	4	3	2	1	14*	13*	1
CN1CC(=O)N2[C@H](c3ccc4c(c3)OCO4)c3[nH]c4ccccc4c3C[C@@H]2C1=O	-1	-1	0	-1	49*	1	0
COC(=O)[C@]12C[C@H](CC(=O)NCc3ccc(C)o3)C(=O)N(Cc3ccccc3)C1=C[C@H](C(C)(C)C)O[C@@H]2C	-1	0	·	-1	0	·	·
Nc1ncc(Br)cc1N=Cc1ccccc1	6.0*	3	1	0	18*	10	1
N=C1/C(=C/c2ccc(OCc3ccccc3F)cc2)C(=O)N=C2SC(CC(=O)N3CCOCC3)=NN12	4	0	1	0	15*	3	0
O=C(c1ccc2nc(Cc3ccccc3F)oc2c1)N1CCCC1	5	3	2	0	15*	14*	0
Clc1ncnc2c1oc1ccccc12	6.2*	2	4	1.6*	19*	16*	1
N#Cc1ccc(N2C(=O)[C@@H]3C(C(=O)c4cnccn4)=NN[C@@H]3C2=O)cc1	-1	0	·	-1	2	·	·
O=C(NCCc1ccccc1)c1ccc2nc(N3CCOCC3)sc2c1	-2	1	0	-1	14*	0	0
CCc1ccccc1NC(=O)C1COc2ccccc2O1 (stereo not given)	0	1	3	-1	0	·	·
Cc1cc(C(=O)N/N=C/c2c[nH]c3ccccc23)cs1	4	0	1	1	8	·	·
COc1cccc(Cn2cc(COC(=O)N3CCCC3)nn2)c1	-2	0	·	-2	-1	·	·
CCOC(=O)c1ccc(NC(=O)/C=C/c2cccs2)cc1	2	1	0	0	19*	9	0
Cc1occc1C(=O)Nc1ccc2c(c1)OCO2	1	1	1	0	6	·	·
Cc1cc2c([nH]c3ccccc32)c2c1OC(C)(C)C=C2	2	4.2*	5.0*	1.1*	14*	11*	0
Cc1ccc(-n2nc3c(Cl)nnc(C)c3c2C)cc1	0	0	-1	-2	-1	·	·
CN(CC#CC1=CCCCC1)/C(N)=N/C(=O)OCc1ccccc1	-2	-1	·	-1	1	·	·
COC(=O)C1=C(C)N(Cc2cccc(C(F)(F)F)c2)C(=NCc2cc(OC)c(OC)c(OC)c2)NC1c1ccccc1 (stereo not given)	0	0	·	0	-1	·	·
CCn1c(=N)n(CC(O)c2ccco2)c2ccccc21 (stereo not given)	-1	0	1	-2	-5	·	·
CC1=C(C(=O)Nc2ccccn2)C(c2ccc(Br)cc2)NC(=S)N1 (stereo not given)	5.7*	1	3	-1	17*	5	0
CC(C)(C)C(=O)N/C(N)=N/c1nc2ccccc2o1	5	2	4.8*	1.5*	13*	15*	1

Bioassay records deposited in PubChem BioAssay by The Scripps Research Institute Molecular Screening Center.
